Test [1] in a line: Identifying Small Molecule Inhibitors of Pancreatic Cancer Stem Cells (SN12C, Adherent) (AID 1259358).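 Further: cell survival measured after 48 h of compound exposure.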 The procedure, abridged: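 Cytotoxicity read by CellTiter-Glo luminescence after 48 h compound exposure at 37C; percent activity scaled between DMSO-treated cells and cell-free wells. Spheroid formats used cells pre-formed 14 days in stem cell media on hydrogel.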
Test [2] is described as follows: P-glycoprotein substrates identified in KB-8-5-11 adenocarcinoma cell line, qHTS therapeutic library screen (AID 1346987). Further: nearly all actives have a fitted effect of over 65% in size. Further: potency means the concentration at half of the fitted maximal effect. An outline of the steps:
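In this qHTS, P-gp-rich KB-8-5-11 cells received library compounds across a concentration range. Viability was quantified by luminescence after 72 h at 37 degree C.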

Test [3] can be described thus: qHTS for Inhibitors of the Functional Ribonucleoprotein Complex (vRNP) of Lassa (LASV) Arenavirus: LASV Primary Screen - GLuc reporter signal (AID 1347082; calls by dose curve; tested in HEK293 reporter line; further: series mostly up to about 57 µM; nearly all actives have a fitted effect of over 60% in size). A general note: In qHTS, concentration-response curves come from the screen itself.
A short description of test [4]: qHTS for Inhibitors of the Functional Ribonucleoprotein Complex (vRNP) of Lassa (LASV) Arenavirus: Viability assay - alamar blue signal for LASV Primary Screen (AID 1347083; calls by dose curve; tested in HEK293 reporter line; further: series mostly up to about 57 µM; nearly all actives have a fitted effect of over 80% in size).
Test [5] in a line: qHTS for Inhibitors of the Functional Ribonucleoprotein Complex (vRNP) of Lymphocytic Choriomeningitis Arenaviruses (LCMV): Viability assay - alamar blue signal for LCMV Primary Screen (AID 1347085; calls by dose curve; tested in HEK293 reporter line; further: series mostly up to about 57 µM; nearly all actives have a fitted effect of over 80% in size).
The target of test [6] is Nucleoprotein (Lymphocytic choriomeningitis virus (strain Armstrong)) (UniProt P09992). Nature of the test: qHTS for Inhibitors of the Functional Ribonucleoprotein Complex (vRNP) of Lymphocytic Choriomeningitis Arenaviruses (LCMV): LCMV Primary Screen - GLuc reporter signal (AID 1347086; calls by dose curve; further: series mostly up to about 57 µM; nearly all actives have a fitted effect of over 70% in size).
Test [7] is described as follows: qHTS of pediatric cancer cell lines to identify multiple opportunities for drug repurposing: Primary screen for TC32 cells (AID 1347089). Further: nearly all actives have a fitted effect of over 60% in size. Further: potency means the concentration at half of the fitted maximal effect. An outline of the steps: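 Luminescent ATP read-out (CellTiter-Glo) of metabolically active TC32 cells after 48 h exposure. Concentration-response curves came from 11-point (MIPE, 0.78 nM–46 µM) or 8-point (NPC, 0.59 nM–46 µM) primary titrations; follow-up used 11 points.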

Test [8] can be described thus: qHTS of pediatric cancer cell lines to identify multiple opportunities for drug repurposing: Primary screen for DAOY cells (AID 1347090). Further: nearly all actives have a fitted effect of over 55% in size. Further: potency means the concentration at half of the fitted maximal effect. An outline of the steps:
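Cell viability, CellTiter-Glo luminescence; 500-1,000 cells/well, 8- or 11-point titration, 48 h compound exposure at 37 degrees C, 5% CO2. Controls: DMSO neutral, bortezomib 2.3 µM final as positive.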

A short description of test [9]: P-glycoprotein substrates identified in KB-3-1 adenocarcinoma cell line, qHTS therapeutic library screen (AID 1346986). Further: nearly all actives have a fitted effect of over 60% in size. The procedure, abridged: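 Dose-response cytotoxicity, KB-3-1 vs P-gp-high KB-8-5-11, no colchicine in assay medium. Read: CellTiter-Glo at 72 h.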
A short description of test [10]: Natriuretic polypeptide receptor (hNpr1) antagonism - Pilot counterscreen GloSensor control cell line (AID 1347045; calls by dose curve; further: series mostly up to about 38 µM). An outline of the steps: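 HEK293 cGMP-sensor cells; 2% GloSensor reagent 2 h RT; LOPAC compounds in 1:5 titrations 30-50 min; 50 uM SNP 20 min; luminescence pre-read and post-read.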
Test [11] has as its target Atrial natriuretic peptide receptor 2 (Homo sapiens) (UniProt P20594). Briefly: Natriuretic polypeptide receptor (hNpr2) antagonism - Pilot subtype selectivity assay (AID 1347050; calls by dose curve). The procedure, abridged: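 Antagonist mode: compounds (LOPAC1280, seven 1:5 dilutions) added 30 min before 1 nM hNppC stimulation of hNpr2-HEK293 cGMP-sensor cells; luminescence read before and 20 min after agonist at ambient temperature.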

In test [12] the target is Parathyroid hormone/parathyroid hormone-related peptide receptor (Homo sapiens) (UniProt Q03431). Briefly: qHTS for PTHR1 Agonists: Optimization Screen against the NCGC LOPAC library (AID 1347079).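 Further: GloSensor cAMP luminescence in HEK-293 GP2 cells expressing human PTHR1 with IBMX.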 The procedure, abridged: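 Signal increase flags agonism. GP2 cells, derived from HEK-293, express human PTHR1 and a GloSensor cAMP construct.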
The nature of test [13]: NS1 protein of Zika virus - qHTS assay to identify small molecule inhibitors in human HEK 293 cells (AID 1347053). Further: nearly all actives have a fitted effect of over 55% in size. Further: potency means the concentration at half of the fitted maximal effect. The procedure, abridged:
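Read-out is a two-antibody TR-FRET for ZIKV NS1, normalized between uninfected cells and infected cells. Compound added 1 h before MR766 infection at MOI 0.5; human HEK 293 cells incubated 24 h, 37 C.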

Test [14] addresses Tyrosine-protein phosphatase non-receptor type substrate 1 (Homo sapiens) + Leukocyte surface antigen CD47 (Homo sapiens) (UniProt P78324+Q08722). Briefly: CD47-SIRPalpha protein protein interaction - Alpha assay qHTS validation (AID 1347059).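 Further: bead proximity luminescence from CD47 binding SIRPalpha after compound preincubation with SIRPalpha.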 The procedure, abridged:
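AlphaScreen signal between CD47-His (12.5 nM) and biotin-SIRPalpha (25 nM) soluble extracellular domains, bead-captured via Ni-NTA and streptavidin. Compounds, in 7-point titrations, met SIRPalpha 30 min before CD47; PBS pH 7.4 with 0.05% IGEPAL.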

SMILES strings stand for the structures. Values joined by “and” are separate entries in the source; they are usually repeats but may differ in a detail not shown here. Equal entries are not always repeated. Records with an inconclusive call do not appear. Some structures have more than one record in an assay (separate samples or runs), and their calls can disagree. Active and inactive are the calls of the source. Unless noted, the call rests on the fitted dose curve; in most records, active means well fitted curve in the direction sought with a large enough effect; inconclusive means small, poorly fitted or top-dose-only effect, or another doubt; inactive means no such curve, though single readings can be large; an effect the other way counts as inactive or inconclusive.

Chain of Nucleoprotein (Lymphocytic choriomeningitis virus (strain Armstrong)) (P09992 whole entry, looked up): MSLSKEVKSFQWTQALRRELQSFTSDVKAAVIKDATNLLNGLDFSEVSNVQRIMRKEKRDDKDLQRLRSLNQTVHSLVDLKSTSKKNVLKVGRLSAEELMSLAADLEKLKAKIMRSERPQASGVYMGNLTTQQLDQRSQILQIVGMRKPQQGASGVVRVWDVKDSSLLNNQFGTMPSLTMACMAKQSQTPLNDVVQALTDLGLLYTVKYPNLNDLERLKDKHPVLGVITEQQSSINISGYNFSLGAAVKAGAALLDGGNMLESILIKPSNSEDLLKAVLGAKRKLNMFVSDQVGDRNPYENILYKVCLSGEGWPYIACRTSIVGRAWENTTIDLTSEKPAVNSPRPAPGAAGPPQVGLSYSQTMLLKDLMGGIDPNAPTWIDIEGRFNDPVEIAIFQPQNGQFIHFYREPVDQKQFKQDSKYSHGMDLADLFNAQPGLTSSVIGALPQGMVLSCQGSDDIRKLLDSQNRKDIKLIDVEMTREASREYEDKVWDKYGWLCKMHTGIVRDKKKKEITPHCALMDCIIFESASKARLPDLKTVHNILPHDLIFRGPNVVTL
Chain of Atrial natriuretic peptide receptor 2 (Homo sapiens) (P20594 whole entry, looked up): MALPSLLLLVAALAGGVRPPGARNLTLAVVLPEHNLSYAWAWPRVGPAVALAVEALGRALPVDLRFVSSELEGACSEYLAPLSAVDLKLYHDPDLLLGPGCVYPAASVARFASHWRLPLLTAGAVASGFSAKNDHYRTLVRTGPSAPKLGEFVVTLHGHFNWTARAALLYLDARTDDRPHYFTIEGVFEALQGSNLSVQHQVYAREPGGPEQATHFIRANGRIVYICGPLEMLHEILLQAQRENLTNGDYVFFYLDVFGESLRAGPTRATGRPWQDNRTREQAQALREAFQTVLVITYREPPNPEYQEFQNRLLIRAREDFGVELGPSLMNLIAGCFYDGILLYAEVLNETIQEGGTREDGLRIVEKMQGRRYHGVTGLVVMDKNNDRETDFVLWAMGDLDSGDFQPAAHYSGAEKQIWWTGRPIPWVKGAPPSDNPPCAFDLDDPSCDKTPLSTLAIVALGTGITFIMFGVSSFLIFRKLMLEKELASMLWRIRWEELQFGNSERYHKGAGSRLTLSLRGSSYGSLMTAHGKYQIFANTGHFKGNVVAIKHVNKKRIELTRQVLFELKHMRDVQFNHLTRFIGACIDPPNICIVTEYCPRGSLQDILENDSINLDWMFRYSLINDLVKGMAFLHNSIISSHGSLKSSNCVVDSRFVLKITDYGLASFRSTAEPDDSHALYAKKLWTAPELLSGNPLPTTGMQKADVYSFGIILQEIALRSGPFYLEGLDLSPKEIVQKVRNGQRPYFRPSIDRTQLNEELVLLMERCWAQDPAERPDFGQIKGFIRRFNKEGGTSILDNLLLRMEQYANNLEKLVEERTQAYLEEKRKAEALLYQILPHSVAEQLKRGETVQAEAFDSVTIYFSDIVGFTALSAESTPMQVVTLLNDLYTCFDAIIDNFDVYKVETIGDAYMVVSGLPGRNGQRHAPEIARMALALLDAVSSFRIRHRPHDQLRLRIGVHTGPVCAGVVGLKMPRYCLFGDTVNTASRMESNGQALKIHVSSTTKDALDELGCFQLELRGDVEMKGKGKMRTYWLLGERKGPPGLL
Chain of Parathyroid hormone/parathyroid hormone-related peptide receptor (Homo sapiens) (Q03431 whole entry, looked up): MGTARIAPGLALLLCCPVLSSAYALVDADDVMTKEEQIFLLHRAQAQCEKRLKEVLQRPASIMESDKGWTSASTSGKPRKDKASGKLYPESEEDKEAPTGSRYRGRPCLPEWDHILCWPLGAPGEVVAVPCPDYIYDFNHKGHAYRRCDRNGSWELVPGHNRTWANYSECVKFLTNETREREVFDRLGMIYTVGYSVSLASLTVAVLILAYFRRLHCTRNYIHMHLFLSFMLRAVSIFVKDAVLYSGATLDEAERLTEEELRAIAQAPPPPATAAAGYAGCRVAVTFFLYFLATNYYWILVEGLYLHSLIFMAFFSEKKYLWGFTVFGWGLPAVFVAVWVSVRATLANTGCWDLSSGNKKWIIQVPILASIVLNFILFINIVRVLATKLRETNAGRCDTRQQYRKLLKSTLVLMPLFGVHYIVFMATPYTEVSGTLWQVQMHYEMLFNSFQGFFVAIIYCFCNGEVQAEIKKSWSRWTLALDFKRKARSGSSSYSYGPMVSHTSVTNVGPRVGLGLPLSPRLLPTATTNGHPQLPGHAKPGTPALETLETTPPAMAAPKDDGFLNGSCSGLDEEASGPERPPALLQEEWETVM
Chain of Tyrosine-protein phosphatase non-receptor type substrate 1 (Homo sapiens) + Leukocyte surface antigen CD47 (Homo sapiens) (P78324 whole entry, looked up, the tested form may be a part): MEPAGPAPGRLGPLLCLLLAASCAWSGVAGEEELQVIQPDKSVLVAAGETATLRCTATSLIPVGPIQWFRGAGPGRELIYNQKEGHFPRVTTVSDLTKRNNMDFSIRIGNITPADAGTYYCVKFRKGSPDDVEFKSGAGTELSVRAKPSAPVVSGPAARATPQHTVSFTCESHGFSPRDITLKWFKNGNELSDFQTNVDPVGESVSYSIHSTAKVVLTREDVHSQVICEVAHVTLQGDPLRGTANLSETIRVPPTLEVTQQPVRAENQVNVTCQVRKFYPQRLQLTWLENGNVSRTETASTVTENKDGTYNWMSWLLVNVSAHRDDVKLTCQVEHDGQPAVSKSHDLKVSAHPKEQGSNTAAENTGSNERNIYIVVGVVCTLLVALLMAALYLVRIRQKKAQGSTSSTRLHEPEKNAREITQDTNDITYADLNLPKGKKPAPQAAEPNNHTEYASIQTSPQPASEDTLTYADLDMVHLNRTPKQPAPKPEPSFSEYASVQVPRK
Chain of Tyrosine-protein phosphatase non-receptor type substrate 1 (Homo sapiens) + Leukocyte surface antigen CD47 (Homo sapiens) (Q08722 whole entry, looked up, the tested form may be a part): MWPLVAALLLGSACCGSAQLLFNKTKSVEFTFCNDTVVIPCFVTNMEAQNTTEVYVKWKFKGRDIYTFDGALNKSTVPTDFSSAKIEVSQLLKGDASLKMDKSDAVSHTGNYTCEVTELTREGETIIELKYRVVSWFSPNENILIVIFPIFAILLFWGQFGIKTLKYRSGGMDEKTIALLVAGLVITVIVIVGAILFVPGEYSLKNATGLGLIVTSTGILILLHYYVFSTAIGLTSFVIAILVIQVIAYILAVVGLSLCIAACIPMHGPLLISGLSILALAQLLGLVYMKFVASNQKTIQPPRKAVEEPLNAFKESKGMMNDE

For the compound `COc1ccc(C(=O)c2c(C)n(CCN3CCOCC3)c3ccccc23)cc1`, the Potency result in test [1], in [3], in test [4], in test [5], in test [6] and in test [7] was “inactive” throughout. Further, the Potency entry in test [8] is “inactive”. For the same compound, the Potency entry in test [2] was “inactive and 5.8 µM (active)”.
As for `CCCC(C)(COC(N)=O)COC(=O)NC(C)C` (stereo not given), the Potency result in test [9], in test [2], in test [10], in test [11], in test [3] and in test [4] was “inactive” throughout. The Potency result in test [5], in [6] and in test [7] was “inactive” in each case. Moreover, the outcome in test [12] was inactive.
On to `CC(C)CC(N(C)C)C1(c2ccc(Cl)cc2)CCC1` (stereo not given), for which the Potency entry in test [2], in test [13], in test [3], in test [5], in test [6] and in test [7] was “inactive” throughout. Further, in test [8], the Potency result was “inactive”.
Turning to `N[C@@H](Cc1ccc(N(CCCl)CCCl)cc1)C(=O)O`, the Potency result in test [2], in [3], in test [4], in [5] and in test [6] was “inactive” in each case. Moreover, the Potency in test [13] was 8.33 µM (active); in test [7], 20.8 µM (active); in [8], 16.8 µM (active) and 18.7 µM (active).
Turning to `CC[C@@H](CO)NC(=O)[C@@H]1C=C2c3cccc4c3c(cn4C)C[C@H]2N(C)C1`, the Potency in test [2] is 20.6 µM (active). In addition, the Potency entry in [10], in test [11], in test [3], in test [4], in [5] and in test [6] was “inactive” in each case. Besides, the Potency result in [7] was “inactive”. In addition, the outcome in test [14] and in [12] was inactive.
For the compound `CC(C)(N)Cc1ccc(Cl)cc1`, the Potency result in test [2], in test [13], in test [3], in test [4], in test [5] and in test [6] was “inactive” throughout. For the same compound, the Potency result in test [7] is “inactive”.
As for `CC(C)=CC1C(C(=O)OCc2cccc(Oc3ccccc3)c2)C1(C)C` (stereo not given), the Potency result in test [2], in [13], in [3], in test [4], in test [5] and in [6] was “inactive” throughout. Also, the Potency entry in test [7] and in [8] was “inactive” each time.
For `C[C@H]1O[C@@H](O[C@H]2[C@@H](O)C[C@H](O[C@H]3[C@@H](O)C[C@H](O[C@H]4CC[C@@]5(C)[C@H](CC[C@@H]6[C@@H]5CC[C@]5(C)[C@@H](C7=CC(=O)OC7)CC[C@]65O)C4)O[C@@H]3C)O[C@@H]2C)C[C@H](O)[C@@H]1O`, the Potency is 65.1 nM (active) and 76.9 nM (active) in test [2]; 0.0374 µM (active) in test [7]; 13.3 nM (active) in test [8]. Moreover, the Potency entry in test [13] was “inactive”.
Consider `O=P1(NCCCl)OCCCN1CCCl` (stereo not given), for which the Potency in test [2] was 10.5 µM (active). In addition, the Potency result in [13], in test [3], in test [4], in test [5], in test [6] and in test [7] was “inactive” throughout. For the same compound, the Potency entry in [8] is “inactive”.
Consider `OCCOc1ccccc1`, for which the Potency result in [2], in [13], in test [3], in test [4], in test [5] and in test [6] was “inactive” throughout. Besides, the Potency entry in test [7] was “inactive”.
Consider `N[C@@H]1C[C@H]1c1ccccc1`, for which the Potency result in test [2], in [3], in test [4], in test [5], in [6] and in test [7] was “inactive” each time.
Take `O=c1oc2ccccc2c(O)c1C(CC(O)c1ccc(-c2ccc(Br)cc2)cc1)c1ccccc1` (stereo not given): the Potency result in test [2], in test [3], in [4], in test [5], in [6] and in [7] was “inactive” in each case.
`COC[C@@H](NC(C)=O)C(=O)NCc1ccccc1`: the Potency entry in [2], in [13], in test [3], in test [4], in test [5] and in [6] was “inactive” throughout. In addition, the Potency entry in test [7] and in [8] was “inactive” in each case.
Regarding `N[C@@H](Cc1ccc(Oc2cc(I)c(O)c(I)c2)c(I)c1)C(=O)O`, the Potency entry in test [2], in test [13], in test [3], in [4], in [5] and in test [6] was “inactive” throughout. In addition, the Potency entry in test [7] and in test [8] was “inactive” throughout.

Values taken from PubChem BioAssay (NCATS).
